Experimental data published in the supplement of paper PMC3334620.
Whole data set: some 33,000 sequences, median “E-score (-0.5 to 0.5)” near -0.035, cut for the highest 2% near 0.35. For the sample, the highest values were picked, then their nearest neighbours and some sequences at random.

These sequences were tested against T1, Pdr3 (UniProt P33200) (assay: PBM E-score (8-mer binding enrichment) (E-score (-0.5 to 0.5)); higher = stronger / more preferred TF binding). Conditions: protein concentration: 200 nM; construct: GST-full length.
T1 sequence: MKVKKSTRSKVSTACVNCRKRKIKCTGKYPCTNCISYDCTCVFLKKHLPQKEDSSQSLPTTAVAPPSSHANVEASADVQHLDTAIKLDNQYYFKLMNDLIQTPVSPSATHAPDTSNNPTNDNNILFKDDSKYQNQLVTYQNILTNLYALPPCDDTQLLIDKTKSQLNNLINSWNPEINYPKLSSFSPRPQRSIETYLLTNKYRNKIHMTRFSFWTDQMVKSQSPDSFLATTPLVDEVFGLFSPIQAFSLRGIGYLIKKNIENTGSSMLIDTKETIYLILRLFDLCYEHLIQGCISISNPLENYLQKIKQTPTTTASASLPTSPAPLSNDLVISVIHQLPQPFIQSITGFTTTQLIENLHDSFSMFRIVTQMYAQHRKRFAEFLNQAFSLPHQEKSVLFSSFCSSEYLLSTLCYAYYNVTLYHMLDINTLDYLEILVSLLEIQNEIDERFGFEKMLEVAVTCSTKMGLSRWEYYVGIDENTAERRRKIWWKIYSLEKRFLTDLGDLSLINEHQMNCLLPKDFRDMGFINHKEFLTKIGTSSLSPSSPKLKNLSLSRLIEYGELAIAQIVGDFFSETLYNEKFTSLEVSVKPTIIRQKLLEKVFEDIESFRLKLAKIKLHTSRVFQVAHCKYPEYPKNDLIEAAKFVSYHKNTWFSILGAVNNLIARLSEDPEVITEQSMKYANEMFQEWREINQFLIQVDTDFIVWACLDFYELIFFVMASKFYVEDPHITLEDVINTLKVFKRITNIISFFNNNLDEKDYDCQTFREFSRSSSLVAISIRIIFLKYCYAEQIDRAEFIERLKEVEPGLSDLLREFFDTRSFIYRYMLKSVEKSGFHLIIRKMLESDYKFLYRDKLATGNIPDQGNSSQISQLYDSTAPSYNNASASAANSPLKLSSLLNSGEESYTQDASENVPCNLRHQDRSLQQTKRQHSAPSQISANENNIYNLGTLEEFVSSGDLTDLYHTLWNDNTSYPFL
How it was run: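 GST-tagged yeast TFs (full-length or DNA-binding domain) were made by PURExpress in vitro transcription/translation and applied at about 100-200 nM to universal all-10-mer Agilent arrays. The arrays were made double-stranded by primer extension, on fresh or once-stripped slides. Bound protein was detected with fluorescent anti-GST, and scans were normalised with masliner. Each ungapped eight-base word, pooled with its reverse complement, received an E-score (modified Wilcoxon-Mann-Whitney statistic) from the Universal PBM Analysis Suite.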

Sequence	PBM E-score
CACGGAGG	0.26
GTATCTGA	-0.146
TGCCGTAA	-0.187
CGAGATAC	0.128
CGGATCCC	0.374
CTCGGAGA	0.312
TGGCGAAA	-0.0244
ACGGCACC	-0.0873
GTCCCGCA	0.229
GGAGTAAC	0.0889
CGGATACA	0.364
GATACGAA	0.033
ACAATTTG	-0.117
ATGTTCCG	0.48
AGGATCCC	0.152
GAATGGGC	0.186
ATCTGCTA	-0.241
AGACCGGA	0.254
ACACCGGA	0.357
AGCCTAAT	-0.208
GAACGGCA	0.256
CCGGGTTA	0.353
CGCGCTCC	0.308
AATCCCGT	0.409
ATCTCGGG	0.278

Sequence	PBM E-score
CCCATTGC	-0.0113
AGAACTCA	0.00923
AGGAAAAA	-0.157
GGCGCGGA	0.352
CGATTCCA	0.112
CCCGGATA	0.34
CTGGGATA	0.0272
TCTCGGAA	0.444
CGCCGTCC	0.115
AGAGCTCG	0.0679
GTTGTGAA	-0.142
CCATTCCA	0.0798
GTCAAAGA	-0.212
ATCAGCGA	-0.0101
ATGCTACA	-0.24
CGGGGTAA	0.267
TCGGGAAA	0.309
TATTCCAA	-0.091
CCTCGGAG	0.283
CACGGACC	0.378
CCGCGCGC	0.332
ACAGAAGT	-0.285
TCCACGCA	-0.174
ATGCGAAG	-0.0662
GGTCCGAA	0.319

Sequence	PBM E-score
GTGGCGGA	0.271
ACACCGAC	0.0164
GAACGGAA	0.469
CGGCGCGC	0.245
CTTATCCA	-0.00809
ACGTGGAA	-0.0114
ACAGCCCG	0.0226
AGGTTTTG	-0.197
AGCCGGGG	0.152
TGGGATAA	-0.102
ACGTACGA	-0.133
CGCGGATC	0.431
CCAGACCG	0.0829
ACGGCGGA	0.314
TACACGGA	0.3
GCGGGTGA	0.26
ACTTTCGA	-0.0188
GTCGGCGA	-0.0361
AGCGAGCA	-0.189
ATCCCGAC	0.331
AGGTTCCG	0.478
CCTCCGGA	0.416
AGCCGGAA	0.438
CGATAGCG	0.0636
CGCGGGTA	0.363

Sequence	PBM E-score
ACTCTATG	0.0265
CTTCCGGA	0.451
CTCTTCCC	0.0704
CTCCGGCC	0.0522
CCGGGGAA	0.356
AGGAACGC	-0.00648
CTTTTTTA	-0.0672
AGCGGACA	0.154
GATCGGAC	0.362
TGGAACAA	-0.0164
GACAAACC	-0.0403
AGGAAGCC	-0.0295
CGTGAGGA	-0.063
CCTCCAGG	-0.269
CGTGCTAG	-0.276
CATGCCGA	0.248
GGCTAACA	-0.132
ACGCCGGG	0.251
ATTTTCTA	-0.183
AGCATTCA	-0.0565
CAGGGCAA	0.0442
AGGAATCC	0.0872
AACGACCG	-0.146
ACGAATGC	-0.158
CGAAAGCC	-0.105

Sequence	PBM E-score
ATCGTTAA	0.00324
ACTCGGAT	0.256
CTCGGAAC	0.474
ATCCGGAT	0.465
AGGAATGC	-0.0575
ACCACAGG	-0.238
CTCCCCGC	0.34
CCCGCGTC	0.236
CTGAAGTC	0.0005
ACTTACCG	0.233
AGGCATTA	-0.12
CGGAATCC	0.461
GTCTCCAC	-0.208
CCCAGGGG	-0.115
AGCCCGCT	-0.183
GAACTAGC	-0.00564
CCAACTGC	0.0661
TGACGGCA	0.135
GGGCCCAA	0.0863
CAGGAAAC	-0.0475
GCCGTCGA	0.104
CGCGGGCC	0.379
CGTCCGAA	0.208
CCGCGGTA	0.473
CCGGCAGG	0.231

Sequence	PBM E-score
CCGGACGC	0.33
CTCAGTAC	-0.183
ACCGGGAG	0.144
AGCAGACT	-0.189
AAGGAACG	0.00917
GGGATCCA	0.222
TAGCATGA	-0.224
GCTTTAGA	-0.238
ATTACGGC	0.0318
AGCCTTTA	-0.193
AAACCTAC	-0.103
TCGGAACA	0.483
AAGAAATC	-0.104
CCGGGTGA	0.404
GAGGTGTA	-0.13
GCTTCCAA	-0.143
AAACGTCA	-0.149
ACTGACCG	-0.00211
CGGCGGAA	0.456
CTCCATAA	-0.273
CCCGGGAC	0.451
TAGGGAAA	-0.15
ACGGAGAA	0.265
CCGGCCCA	-0.0155
GACCGGAA	0.401

Sequence	PBM E-score
AATTTCCC	0.0432
ACGTTCCA	0.0623
ACATCCGA	0.259
AGGCTTTC	-0.203
AGGAGTGC	-0.0635
GTGAAAGA	-0.0383
CGCGGTAC	0.367
ACGAGATC	0.00781
CTCGGAAA	0.372
ACGGGCCA	0.117
ACGGATAT	0.305
CCCGGAGA	0.387
CTTCCTGA	0.0336
AGCTCTGC	-0.217
GTTTCCCA	0.0393
AGGAAGTA	0.0507
CGGACCCG	0.392
ATCGGATA	0.325
AGGGAAGA	-0.238
TAACGGGA	0.237
CCTAGTGC	-0.0662
ACTCCTGG	-0.134
ACGATCAG	-0.108
CTAGGAAG	-0.214
AGGAAAAC	0.0846

Sequence	PBM E-score
CATCGGAG	0.0478
AGACGGAA	0.422
CCCGGGGC	0.338
ATGGTTCC	0.371
ACTCCGAT	0.203
GGCGGTAA	0.326
CACCCGTC	0.215
ACCCAGTC	-0.0225
CCCGGACC	0.334
ACGGTAGT	-0.00668
AGTAAAAT	-0.11
ATCCGTTC	0.322
CATACGGC	0.143
GACCGGAC	0.28
ACTGAGAA	-0.121
TATACGGA	0.221
CACCATAA	-0.109
CCAAGAGG	-0.122
CATGAAAC	0.0519
ACGTCAAG	-0.311
ATTCCGGC	0.448
CCAATAGG	-0.154
GAAAACTA	0.0457
CGCCGACC	0.135
CGCCGGCG	0.452

Sequence	PBM E-score
CGACGGAC	0.342
GGGATCCC	0.374
CGTGTTCA	-0.0434
CGTGCCTC	-0.0179
CTTTCCAA	-0.0271
GAGTTGGC	0.115
CTTAGGGA	-0.353
CCGGGAAC	0.362
CCCCGGAG	0.355
TGCCGGAA	0.454
TGGAATAA	-0.00691
ATTTCCGC	0.413
AAGTGGAA	-0.0995
AATCTCCG	0.322
CCCCGGGA	0.417
CCGATCTA	0.0827
AGTTCCGG	0.464
AAGGAAAC	0.0238
GAGTAGCC	-0.153
